Experimental data taken from PubChem BioAssay AID2155 (National Center for Advancing Translational Sciences (NCATS), 2009).
The source made the active and inactive calls. Calls come from the whole dose curve.

The compounds below were run against Polyunsaturated fatty acid lipoxygenase ALOX15 (Homo sapiens) (UniProt P16050) (assay: Cuvette-Based Assay fo Inhibitors of 15-hLO-1 (15-human lipoxygenase 1): Series 1 - Round 1). Details: purified 15-hLO-1, cuvette UV 234 nm product formation.
Description: Assay Provider: Holman, T.R., University of California, Santa Cruz Screening Center PI: Austin, Christopher P. Screening Center: NIH Chemical Genomics Center Human lipoxygenase 15hLO-1 is a member of the closely related lipoxygenase family of enzymes which catalyze the site-specific oxidation of arachidonic acid to various hormone precursor molecules and as such is a candidate for drug development in a variety of disease areas, such as cancer and inflammation. The enzyme activity of 15hLO-1 was determined by a direct measurement of product formation by monitoring the absorbance at 234 nm in a 2 mL cuvette. IC50 values of inhibitors were obtained by measuring the enzymatic rate at a variety of concentrations (Carroll et al, Segraves et al). A purified preparation of human 15hLO-1 was supplied by Professor Ted Holman, University of California, Santa Cruz. This assay is includes some confirmation and follow-up compounds for related primary screening assay AID 887. The follow-up compounds focus on analogues of current lead 15hLO-1 inhibitor series.
For control experiments, 2 mL of substrate buffer (7 uM arachidonic acid / 25 mM HEPES / 0.01% (v/v) Triton X-100, pH 7.5) was aliquoted in a cuvette with a magnetic stir bar. After equilibrium was ensured, an aliquot of inhibitor solvent was added (DMSO or MeOH), and equilibrium was once again assured. The reaction was started by adding enzyme to the cuvette and the reaction was followed until completed. The inhibition experiments were performed as above, except the actual inhibitory compound was added instead of vehicle. To achieve an IC50, typically 5 concentrations of the inhibitor were studied. If the inhibitor concentration was constant, then five different reaction volumes were used. Step \ Parameter \ Value \ Description 1; UV-Vis; 234 nm; Equilibration 2; Reagent; 2 mL; Substrate buffer 3; UV-Vis; 234 nm; Equilibration 4; Reagent; varies; Compound 5; UV-Vis; 234 nm; Equilibration 6; Reagent; 50-200 nM; Enzyme 15hLO-1 7; UV-Vis; 234 nm; Enzymatic reaction Step \ Notes 1. Blank cuvette to air. 2. 7 uM AA, 25 mM HEPES, 0.01% Triton X-100, pH 7.5. 3. No change in absorbance ensured. 4. Compound vehicle or compound in various concentrations depending on potency. 5. No change in absorbance ensured. 6. Enzyme concentration to achieve reaction rate between 0.02 and 0.04 AU/s. 7. Enzymatic reaction visualized until completion.

Sequence of Polyunsaturated fatty acid lipoxygenase ALOX15 (Homo sapiens) (P16050 whole entry, looked up): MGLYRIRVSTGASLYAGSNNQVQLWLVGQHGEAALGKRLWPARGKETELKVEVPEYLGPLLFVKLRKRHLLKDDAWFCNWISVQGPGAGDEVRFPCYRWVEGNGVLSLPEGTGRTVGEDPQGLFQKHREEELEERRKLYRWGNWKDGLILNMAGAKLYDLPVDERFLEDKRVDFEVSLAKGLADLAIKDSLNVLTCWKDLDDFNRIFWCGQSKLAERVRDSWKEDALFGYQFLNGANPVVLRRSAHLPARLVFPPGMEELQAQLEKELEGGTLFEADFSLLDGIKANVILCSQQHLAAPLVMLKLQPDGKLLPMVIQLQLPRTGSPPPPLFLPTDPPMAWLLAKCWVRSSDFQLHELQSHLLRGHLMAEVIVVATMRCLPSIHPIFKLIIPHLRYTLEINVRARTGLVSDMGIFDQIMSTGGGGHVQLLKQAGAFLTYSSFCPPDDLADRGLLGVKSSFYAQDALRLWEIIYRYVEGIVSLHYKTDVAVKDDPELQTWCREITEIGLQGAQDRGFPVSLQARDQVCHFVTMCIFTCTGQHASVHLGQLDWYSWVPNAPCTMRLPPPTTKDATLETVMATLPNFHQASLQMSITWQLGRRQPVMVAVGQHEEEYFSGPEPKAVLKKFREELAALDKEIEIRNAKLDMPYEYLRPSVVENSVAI

SMILES | Potency
N#Cc1nc(-c2cccc3ccccc23)oc1NCC#CCOC(=O)c1cccs1 | 25000 nM (active)
O=C(OCC#CCSc1nnc(-c2cccc3ccccc23)o1)c1cnc[nH]1 | 1000 nM (active)
O=C(OCC#CCSc1nnc(-c2cccc3ccccc23)o1)c1ccc(Cl)cc1 | 18 nM (active)
O=C(OCC#CCSc1nnc(-c2cccc3ccccc23)o1)c1ccc(Br)cc1 | 16 nM (active)
COc1ccc(C(=O)OCC#CCSc2nnc(-c3cccc4ccccc34)o2)cc1 | 22 nM (active)
O=C(OCC#CCSc1nnc(-c2cccc3ccccc23)s1)c1cccs1 | 25000 nM (active)
CC(C)Nc1oc(-c2cccc3ccccc23)nc1C#N | 190 nM (active)
O=C(NCC#CCSc1nnc(-c2cccc3ccccc23)o1)c1cccs1 | 1000 nM (active)
C=CCNc1nnc(-c2cccc3ccccc23)o1 | 1000 nM (active)
OCC#CCSc1nnc(-c2cccc3ccccc23)o1 | 1000 nM (active)
O=C(OCC#CCNc1nnc(-c2cccc3ccccc23)o1)c1cccs1 | 1000 nM (active)
